Compound activity from PubChem.
hcDAF12 agonist = H. contortus DAF-12 nuclear receptor activators, primary screen, cell-based, luminescence, HEK293, lit1-tk-luc reporter; HEK293 hcDAF-12 lit1-tk-luc reporter; 0% DMSO, 100% Δ7-dafachronic acid; actives 1.4% (n = 370,000); activation, % at 6.8 µM;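 active = activation above the mean of all tested compounds plus 3 SD, cut at about 5.5% in these data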
ssDAF12 agonist = S. stercoralis DAF-12 nuclear receptor activators, primary screen, cell-based, luminescence, HEK293, GRIP1 co-expression, lit1-tk-luc | Nuclear hormone receptor DAF-12 (Strongyloides stercoralis) | HEK293 ssDAF-12/GRIP1 lit1-tk-luc reporter; % of 3 µM dafachronic acid response | activation, % at 6.8 µM | actives 1% (n = 370,000);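 active = activation above the mean over all tested compounds plus 3 SD, cut at about 0.9% in these data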
DAX1 inh-1 = DAX1 (NR0B1) inhibitors on StAR promoter, primary screen, cell-based, luminescence, SF-1 (NR5A1), full-length DAX-1 | HEK293T StAR-luciferase reporter, SF-1/DAX-1 repression relief | inhibition, % at 6.8 µM | actives 1.1% (n = 370,000) | AID 652010, 2013;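 active = inhibition above the mean over all tested compounds plus 3 SD, cut at about 3.6% in these data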;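 note: higher inhibition means more luminescence from relief of DAX-1 repression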
DAX1 inh-2 = DAX1 (NR0B1) inhibitors, primary screen, cell-based, HEK293, Gal4-DAX1, luciferase luminescence; inhibition, % at 6.75 µM; actives 0.99% (n = 340,000); HEK293 Gal4-DAX1 luciferase reporter; Nuclear receptor subfamily 0 group B member 1 (Homo sapiens), P51843;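 active = inhibition above the mean over all tested compounds plus 3 SD, cut at about 4.2% in these data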;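 note: inhibition shows as a rise in luminescence from relieved DAX1 repression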
Target sequence (P51843 207-470 limits assumed): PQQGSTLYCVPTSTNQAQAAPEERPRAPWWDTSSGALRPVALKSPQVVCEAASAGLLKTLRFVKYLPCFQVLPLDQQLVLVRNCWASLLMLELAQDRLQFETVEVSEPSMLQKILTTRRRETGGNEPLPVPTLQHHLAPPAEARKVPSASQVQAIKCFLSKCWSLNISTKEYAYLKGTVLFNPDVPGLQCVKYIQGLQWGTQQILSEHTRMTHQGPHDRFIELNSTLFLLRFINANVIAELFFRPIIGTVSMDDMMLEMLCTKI
hgDAF-12 ag = H. glycines DAF-12 receptor agonists, primary screen, cell-based, luminescence, HEK293, GAL4 fusion, UAS-luciferase; Nuclear hormone receptor DAF-12 (Heterodera glycines), GAL4 fusion; activation, % at 6.8 µM; HEK293 GAL4-hgDAF12 UAS-luciferase reporter, agonist luminescence; normalized to butyrate control; AID 687014, 2013; actives 1.8% (n = 370,000);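 active = activation above a cutoff set at the mean of all screened compounds plus 3 SD, cut at about 10% in these data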
GAA850 FXN act = FXN promoter activators, primary screen, cell-based, luciferase luminescence, HEK293 lucGAA850; activation, % at 6 µM; actives 0.56% (n = 360,000); HEK293 lucGAA850 FXN promoter luciferase reporter, 24 h; percent of 10 µM SAHA response; AID 540364, 2011;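 active = activation above the average of all compounds screened plus 3 SD, cutoff fixed separately per campaign, cut at about 7.5% in these data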
Each line names hits and unclear results; the compound was inactive in the other large screens. The list is not random: actives were taken first. Their share in the collection is about 4.5%.

Cc1cc(CNC(=O)c2ccc3nc(Cc4ccccc4F)oc3c2)nn1C	hgDAF-12 ag 12
CCOC(=O)[C@@]12CCC3=C1N(CCC3)C(=O)[C@H](CC(=O)N1CCCCC1)C2	none (no result: DAX1 inh-2, GAA850 FXN act)
Cc1ccc(C(=O)Nc2ccc3cn[nH]c3c2)cc1S(=O)(=O)N1CCCCC1	hcDAF12 agonist 6.1
O=C(N/N=C/C1CCCCC1)c1ccccn1	hcDAF12 agonist 6.3, hgDAF-12 ag 12.2
COc1ccc(C2=NOC(C(=O)NCc3ccco3)C2)cc1 (stereo unspecified)	hgDAF-12 ag 12
COCCn1c(SCC(=O)N2CC(=O)Nc3ccccc32)nc2ccccc21	hcDAF12 agonist 5.8
Cc1cc(C)c2cc(C#N)c(NCCNC(=O)c3cccnc3)nc2c1	none (no result: DAX1 inh-2, GAA850 FXN act)
CCOC(=O)Nc1ccc2c(c1)[C@]1(CC(=O)N(CC(C)C)C1c1ccccc1)C(=O)N2C (stereo partly specified)	none (no result: DAX1 inh-2, GAA850 FXN act)
Cc1ccc2nc(/C(C#N)=C/c3ccc(O)c(O)c3)[nH]c2c1	none
COc1cc(C2C3=C(COC3=O)Oc3cc4c(cc32)OCO4)ccc1O (stereo unspecified)	none
COC(=O)CCC(=O)CN	DAX1 inh-2 4.7
O=C(COC(=O)C12CC3CC(CC(Cl)(C3)C1)C2)Nc1ccccc1	none
Fc1ccc(CSc2nncn2NCc2ccccc2)cc1	DAX1 inh-2 6.9
CC(C)CC1C(=O)N(Cc2cn(CCC3OCCCO3)nn2)CCS(=O)(=O)N1Cc1ccc(-c2ccc(Cl)nc2)cc1 (stereo unspecified)	DAX1 inh-2 5.1
Cc1csc(NC(=O)/C=C/c2ccc3c(c2)OCO3)n1	ssDAF12 agonist 1.1, DAX1 inh-1 4.6, hgDAF-12 ag 15
O=c1nc(Nc2ccccc2)oc2ccccc12	DAX1 inh-2 5.8
COc1ccc(CCNC(=O)c2cccnc2Cl)cc1OC	DAX1 inh-2 6.3
O=c1[nH]c(N/N=C/c2ccc(O)cc2)nc2ccccc12	none
Cc1cc[n+](C2=C([O-])c3ccccc3C(=O)/C2=N\S(=O)(=O)c2cccs2)cc1C	DAX1 inh-2 4.5
O=C(CCc1ccccc1-c1ccccc1CCNC(=O)c1ccccc1)NCc1ccccc1	none (no result: DAX1 inh-2, GAA850 FXN act)
OC1C2COC(O2)C2OC(c3ccccc3)OC12 (stereo unspecified)	none (no result: DAX1 inh-2)
COCC(=O)N1CCC(C(=O)NCC2COc3ccccc3O2)CC1 (stereo unspecified)	none (no result: DAX1 inh-2, GAA850 FXN act)
CCN(CC)CCCN1C(=O)C2=C(C1=O)C1N(C)c3ccccc3[C@@]13C[C@@H](CO)N(C(=O)CCC(=O)OC)C3=N2 (stereo partly specified)	none (no result: DAX1 inh-2, GAA850 FXN act)
Cc1ccc(C(=O)Nc2ccc3nc(C)sc3c2)o1	DAX1 inh-1 4.0, hgDAF-12 ag 11.2
CCCCNC(=O)NC1CCN(CC(=O)Nc2ccc3c(c2)OCCO3)CC1	none (no result: DAX1 inh-2, GAA850 FXN act)
Cc1cc2ncc(-c3cccc(Cl)c3)cn2n1	none
CN1CCN(CCCNC(=O)c2cc3c(-c4ccc(Cl)cc4)nn(C)c3s2)CC1	hcDAF12 agonist 5.6
Cc1cccn2c(=O)c3cc(C(=O)NCCCOC(C)C)sc3nc12	none
CC(C(=O)N1CCN(c2ccccc2)CC1)N1C(=O)C2CC=CCC2C1=O (stereo unspecified)	DAX1 inh-2 5.0
Cc1ccc(NC(=O)Cc2nnc(SCC(=O)NC3CCCC3)n2C)cc1	hcDAF12 agonist 6.3
Cc1ccc(C)n1NC(=O)c1ccccc1O	ssDAF12 agonist 1.4
CCCS(=O)(=O)NC(=O)C1(C)CCN(C(=O)c2ccc(C(F)(F)F)nc2C)C1 (stereo unspecified)	none (no result: hcDAF12 agonist, ssDAF12 agonist, DAX1 inh-1, DAX1 inh-2, hgDAF-12 ag)
O=C(C1=C(O)C(=O)N(CCN2CCOCC2)C1c1cccc(O)c1)c1cc2ccccc2o1 (stereo unspecified)	none
Cc1cc(C)cc(NC(=O)c2sc3nc(C)cc(C)c3c2N)c1	none
CCOc1cccc(-c2nnc3n2N=C(c2ccc(OC)cc2)CS3)c1	none (no result: DAX1 inh-2, GAA850 FXN act)
COc1ccc(S[C@]2(C(=O)N(C)C)CC(=O)N(S(=O)(=O)c3ccc(F)cc3)[C@@H]2c2ccc(OC)cc2)cc1	none (no result: DAX1 inh-2, GAA850 FXN act)
COc1ccc(OC)c(N)c1	DAX1 inh-2 5.1
Nc1cccc(N=[N+]([O-])c2cccc(N)c2)c1	hgDAF-12 ag 11.3
C=CCNC(=O)N1CCC(n2nccc2NC(=O)CCCc2ccccc2)CC1	none
Cc1cccc(C)c1NC(=O)CN1CCCC1	DAX1 inh-2 4.5
Cn1cccc1C(=O)C(=O)Nc1ccccc1	ssDAF12 agonist 1.0, DAX1 inh-1 3.8, hgDAF-12 ag 13
Cc1ccc(S(=O)(=O)N2CCC(=O)N(C(COCc3ccc(Cl)cc3Cl)Cc3ccccc3)CC2)cc1 (stereo unspecified)	DAX1 inh-2 5.3
COC(CNC(=O)[C@H](Cc1c[nH]c2ccccc12)NC1(C(=O)NC(c2ccccc2)c2ccccc2)CCCCC1)OC	none (no result: DAX1 inh-1, DAX1 inh-2, GAA850 FXN act)
COc1ccc(N2C(=O)[C@H]3[C@@H](C2=O)C2c4ccccc4C=NN2[C@H]3C(=O)C(C)(C)C)cc1 (stereo partly specified)	DAX1 inh-2 5.6
COc1ccc(C(=O)Nc2cc(Cl)c(Br)cc2C(=O)O)cc1	none (no result: DAX1 inh-1, DAX1 inh-2, GAA850 FXN act)
Cn1c(CC(=O)Nc2ccccc2)nnc1SCC(=O)NC1CCCC1	none
COC(=O)[C@]12C[C@H](CC(=O)NCc3cccc(C(F)(F)F)c3)C(=O)N(Cc3cccc4ccccc34)C1=C[C@H](C1CCCC1)O[C@@H]2C	none (no result: DAX1 inh-2, GAA850 FXN act)
COC(=O)C1=C(C)N(C)C(=NCc2ccc3c(c2)OCO3)NC1c1ccc(F)cc1 (stereo unspecified)	none (no result: DAX1 inh-2, GAA850 FXN act)
O=C(Nc1nnc([C@@H]2C[C@H](O)[C@@H](CO)O2)s1)c1ccc(Oc2ccccc2)cc1	none (no result: DAX1 inh-2)
COc1ccc(NC(=O)CCC(=O)N/N=C/c2ccncc2)cc1	DAX1 inh-2 5.5
COc1cccc(NC(=O)Nc2ccc3nc(C)c(C)nc3c2)c1	none
Cc1ccc2nc(/C(C#N)=C/c3ccccc3C(=O)O)[nH]c2c1	ssDAF12 agonist 1.0, DAX1 inh-2 8.4
C=CC[C@]12C[C@@]3(O[C@H](c4ccc(C(F)(F)F)cc4)N=C3C[C@H](c3ccc(OC)cc3)[C@H]1C)N(Cc1ccncc1)C2=O	none (no result: DAX1 inh-2, GAA850 FXN act)
CCN(CC)CCNc1ncnc2c1sc1nc(N3CCOCC3)c3c(c12)CC(C)(C)SC3	ssDAF12 agonist 1.1
COC(=O)C1=C(C)N(Cc2ccc(C(F)(F)F)cc2)C(=NCc2ccccc2C(F)(F)F)NC1c1ccccc1C(F)(F)F (stereo unspecified)	none (no result: DAX1 inh-2, GAA850 FXN act)
O=C(Nc1ccc(F)cc1)Nc1nc2ncccn2c1-c1ccc(F)cc1	none (no result: DAX1 inh-2, GAA850 FXN act)
O=C(COc1ccc(NC(=O)c2cccs2)cc1)c1ccc(F)cc1	none
CC(NCc1ccco1)C(=O)N1CCN(c2ccc(F)cc2)CC1 (stereo unspecified)	none (no result: DAX1 inh-2, GAA850 FXN act)
